Active and inactive are the calls of the source. How the source made its calls: active means hit-call score of the fitted dose curve at least 0.9, where 1 is the maximum; inactive means score below 0.9.
Assays:
Conditions in all cases: mRNA level, 48 h; actives raise or lower the signal
[1] = read-out: Bcl-2 (BID) gene, BID (gene 637); test: LTEA_HepaRG_BID: Life Technologies and Expression Analysis (LTEA) Assay for Bcl-2 (BID) gene using HepaRG (AID 2283476)
How it was run: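 Cells are plated, cultured 48 h, switched to serum-free induction medium, then dosed 48 h (100 uM top, half-log steps, 0.5% DMSO). RNA is isolated and BID expression read by qRT-PCR.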

Caspase-3 (Homo sapiens) = Caspase-3 (Homo sapiens) (UniProt P42574); test: LTEA_HepaRG_CASP3: Life Technologies and Expression Analysis (LTEA) Assay for cysteine-aspartic acid protease (CASP3) using HepaRG (AID 2283477)
How it was run: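 In HepaRG liver cells dosed for 48 h at up to 100 uM (eight-point, duplicate), CASP3 expression changes are scored by qRT-PCR. Activity is fitted in both directions with 0.5% DMSO as baseline.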

[2] = read-out: Cytochrome P450 (CYP1A2), CYP1A2 (gene 1544); test: LTEA_HepaRG_CYP1A2: Life Technologies and Expression Analysis (LTEA) Assay for Cytochrome P450 (CYP1A2) using HepaRG (AID 2283479)
How it was run: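 Assesses CYP1A2 mRNA in human HepaRG liver cells after 48 h chemical exposure at up to 100 uM. Values come from qRT-PCR with bidirectional curve fitting relative to DMSO.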

[3] = read-out: cysteine-aspartic acid protease (CASP8), CASP8 (gene 841); test: LTEA_HepaRG_CASP8: Life Technologies and Expression Analysis (LTEA) Assay for cysteine-aspartic acid protease (CASP8) using HepaRG (AID 2283480)
How it was run: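 qRT-PCR readout of CASP8 mRNA, normalized to three housekeeping genes, after 48 h chemical exposure of HepaRG cells; 8-point half-log series, top 100 uM, 0.5% DMSO vehicle. Bidirectional curve fitting against DMSO baseline.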

[4] = read-out: Cytochrome P450 (CYP2B6), CYP2B6 (gene 1555); test: LTEA_HepaRG_CYP2B6: Life Technologies and Expression Analysis (LTEA) Assay for Cytochrome P450 (CYP2B6) using HepaRG (AID 2283481)
How it was run: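 Using 48 h treatment of HepaRG cells in serum-free induction medium, concentrations spanned half-log steps from 100 uM in 0.5% DMSO vehicle. CYP2B6 mRNA induction or loss is scored by qRT-PCR against DMSO.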

[5] = read-out: Cytochrome P450 2C19 (Homo sapiens) (UniProt P33261); test: LTEA_HepaRG_CYP2C19: Life Technologies and Expression Analysis (LTEA) Assay for CYP2C19 using HepaRG (AID 2283482)
How it was run: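 Human HepaRG liver cells received test chemicals for 48 h (highest 100 uM, half-log dilutions in 0.5% DMSO). CYP2C19 mRNA induction or loss is read by multiplexed qRT-PCR and fitted in both directions versus vehicle.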

CYP2C8 (gene 1558) = test: LTEA_HepaRG_CYP2C8: Life Technologies and Expression Analysis (LTEA) Assay for CYP2C8 using HepaRG (AID 2283483)
How it was run: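 HepaRG (human liver line), 48 h chemical exposure, 8-pt half-log series from 100 uM, 0.5% DMSO vehicle. Readout: CYP2C8 transcript by qRT-PCR, housekeeping-normalized. Bidirectional fit vs DMSO baseline.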

CYP2C9 (gene 1559) = test: LTEA_HepaRG_CYP2C9: Life Technologies and Expression Analysis (LTEA) Assay for CYP2C9 using HepaRG (AID 2283484)
How it was run: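 HepaRG, 48 h dosing, 8-pt half-log series, top 100 uM, 0.5% DMSO vehicle. Read-out: CYP2C9 transcript by TaqMan qRT-PCR, housekeeping-normalized (ACTB/GAPDH/POLR2A). Gain or loss fitted vs DMSO baseline.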

CYP2E1 (gene 1571) = test: LTEA_HepaRG_CYP2E1: Life Technologies and Expression Analysis (LTEA) Assay for CYP2E1 using HepaRG (AID 2283485)
How it was run: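 Readout is qRT-PCR of CYP2E1 mRNA, normalized to three housekeeping genes and fitted bidirectionally against 0.5% DMSO. HepaRG cells were dosed 48 h at eight concentrations, highest 100 uM with half-log dilutions.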

CYP4A11 (gene 1579) = test: LTEA_HepaRG_CYP4A11: Life Technologies and Expression Analysis (LTEA) Assay for CYP4A11 using HepaRG (AID 2283486)
How it was run: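 Readout is CYP4A11 mRNA induction or suppression (qRT-PCR, ACTB/GAPDH/POLR2A normalization) in human HepaRG cells after 48 h chemical treatment, concentrations to 100 uM in 0.5% DMSO, fitted bidirectionally against vehicle.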

[6] = read-out: DNA damage-inducible transcript 3 (DDIT3), DDIT3 (gene 1649); test: LTEA_HepaRG_DDIT3: Life Technologies and Expression Analysis (LTEA) Assay for DNA damage-inducible transcript 3 (DDIT3) using HepaRG (AID 2283488)
How it was run: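 Cells are human HepaRG liver cells treated for 48 h with eight half-log concentrations up to 100 uM in 0.5% DMSO. Transcript levels come from qRT-PCR normalized to three housekeeping genes, with activity fitted in both directions relative to vehicle.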

[7] = read-out: Pro-epidermal growth factor (Homo sapiens) (UniProt P01133); test: LTEA_HepaRG_EGF: Life Technologies and Expression Analysis (LTEA) Assay for Epidermal growth factor (EGF) using HepaRG (AID 2283489)
How it was run: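 EGF expression changes in human HepaRG cells are scored by bidirectional fitting relative to 0.5% DMSO controls. Chemicals are tested at eight half-log concentrations up to 100 uM for 48 h in serum-free induction medium.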

[8] = read-out: Early growth response protein 1 (EGR1) transcription factor, EGR1 (gene 1958); test: LTEA_HepaRG_EGR1: Life Technologies and Expression Analysis (LTEA) Assay for Early growth response protein 1 (EGR1) transcription factor using HepaRG (AID 2283490)
How it was run: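 HepaRG, 48 h exposure, 8-pt half-log series from 100 uM, 0.5% DMSO vehicle; EGR1 transcript by TaqMan qRT-PCR (Fluidigm array), housekeeping-normalized; bidirectional fit relative to DMSO baseline.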

[9] = read-out: Ezrin (EZR), EZR (gene 7430); test: LTEA_HepaRG_EZR: Life Technologies and Expression Analysis (LTEA) Assay for Ezrin (EZR) using HepaRG (AID 2283491)
How it was run: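 Read-out is EZR transcript level by qRT-PCR, normalized to three housekeeping genes and fitted bidirectionally against the DMSO control. Human HepaRG cells received test chemicals for 48 h at eight half-log concentrations up to 100 uM in 0.5% DMSO.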

[10] = read-out: Cytochrome P450 3A7 (Homo sapiens) (UniProt P24462); test: LTEA_HepaRG_CYP3A7: Life Technologies and Expression Analysis (LTEA) Assay for CYP3A7 using HepaRG (AID 2283492)
How it was run: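 Cells were thawed, plated, cultured 48 h, then treated for a further 48 h with chemicals (eight-point half-log series from 100 uM, 0.5% DMSO). RNA was isolated and CYP3A7 expression quantified by qRT-PCR normalised to ACTB, GAPDH and POLR2A.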

CYP3A5 (gene 1577) = test: LTEA_HepaRG_CYP3A5: Life Technologies and Expression Analysis (LTEA) Assay for CYP3A5 using HepaRG (AID 2283493)
How it was run: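 Human HepaRG hepatic cells receive 48 h chemical treatment at eight concentrations (half-log steps from 100 uM) in 0.5% DMSO. Expression of CYP3A5 is quantified by Fluidigm qRT-PCR and normalized to three reference genes.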

[11] = read-out: Fatty Acid-Binding Protein 1 (FABP1), FABP1 (gene 2168); test: LTEA_HepaRG_FABP1: Life Technologies and Expression Analysis (LTEA) Assay for Fatty Acid-Binding Protein 1 (FABP1) using HepaRG (AID 2283494)
How it was run: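 qRT-PCR readout of FABP1 transcript (normalized to three housekeeping genes) after 48 h chemical exposure of HepaRG cells; eight concentrations, half-log steps, max 100 uM, 0.5% DMSO vehicle; gain or loss fitted relative to DMSO baseline.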

[12] = read-out: Cytochrome P450 4A22 (Homo sapiens) (UniProt Q5TCH4); test: LTEA_HepaRG_CYP4A22: Life Technologies and Expression Analysis (LTEA) Assay for Cytochrome P450 4A22 (CYP4A22) using HepaRG (AID 2283495)
How it was run: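 Cryopreserved HepaRG cells, plated and cultured 48 h, then switched to serum-free induction medium and treated 48 h (duplicates, up to 100 uM, half-log steps, 0.5% DMSO). Expression change of CYP4A22 was fitted bidirectionally against vehicle.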

[13] = read-out: Cytochrome P450 3A4 (Homo sapiens) (UniProt P08684); test: LTEA_HepaRG_CYP3A4: Life Technologies and Expression Analysis (LTEA) Assay for CYP3A4 using HepaRG (AID 2283487)
How it was run: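 HepaRG, 48 h exposure, 8-pt CRC from 100 uM (half-log), 0.5% DMSO, duplicates; serum-free induction medium. Readout: CYP3A4 mRNA, qRT-PCR, ACTB/GAPDH/POLR2A normalization. Bidirectional fit vs DMSO.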

Measured: AC50

Chain of Caspase-3 (Homo sapiens) (P42574 whole entry, looked up): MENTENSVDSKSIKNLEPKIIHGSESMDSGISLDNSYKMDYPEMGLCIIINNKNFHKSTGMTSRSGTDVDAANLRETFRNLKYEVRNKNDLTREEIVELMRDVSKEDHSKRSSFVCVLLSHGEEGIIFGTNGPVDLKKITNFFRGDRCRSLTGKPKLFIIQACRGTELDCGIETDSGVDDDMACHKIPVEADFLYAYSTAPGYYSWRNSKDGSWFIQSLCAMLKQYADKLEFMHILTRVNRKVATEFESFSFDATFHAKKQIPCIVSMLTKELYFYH
Chain of Cytochrome P450 3A4 (Homo sapiens) (P08684 whole entry, looked up): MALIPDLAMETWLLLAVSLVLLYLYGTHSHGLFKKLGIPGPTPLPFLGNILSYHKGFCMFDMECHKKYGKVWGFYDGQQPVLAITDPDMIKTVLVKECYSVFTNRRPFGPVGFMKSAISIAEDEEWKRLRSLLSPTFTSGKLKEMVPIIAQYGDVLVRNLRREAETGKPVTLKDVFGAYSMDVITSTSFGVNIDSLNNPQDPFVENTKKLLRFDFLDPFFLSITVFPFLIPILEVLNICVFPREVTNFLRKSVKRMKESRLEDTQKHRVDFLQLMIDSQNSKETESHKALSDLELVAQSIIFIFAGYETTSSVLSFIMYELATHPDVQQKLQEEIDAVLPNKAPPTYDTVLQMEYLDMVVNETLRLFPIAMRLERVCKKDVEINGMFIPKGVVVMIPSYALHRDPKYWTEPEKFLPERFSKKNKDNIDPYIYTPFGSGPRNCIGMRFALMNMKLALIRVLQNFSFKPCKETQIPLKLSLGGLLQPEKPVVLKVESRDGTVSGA
Chain of Cytochrome P450 2C19 (Homo sapiens) (P33261 whole entry, looked up): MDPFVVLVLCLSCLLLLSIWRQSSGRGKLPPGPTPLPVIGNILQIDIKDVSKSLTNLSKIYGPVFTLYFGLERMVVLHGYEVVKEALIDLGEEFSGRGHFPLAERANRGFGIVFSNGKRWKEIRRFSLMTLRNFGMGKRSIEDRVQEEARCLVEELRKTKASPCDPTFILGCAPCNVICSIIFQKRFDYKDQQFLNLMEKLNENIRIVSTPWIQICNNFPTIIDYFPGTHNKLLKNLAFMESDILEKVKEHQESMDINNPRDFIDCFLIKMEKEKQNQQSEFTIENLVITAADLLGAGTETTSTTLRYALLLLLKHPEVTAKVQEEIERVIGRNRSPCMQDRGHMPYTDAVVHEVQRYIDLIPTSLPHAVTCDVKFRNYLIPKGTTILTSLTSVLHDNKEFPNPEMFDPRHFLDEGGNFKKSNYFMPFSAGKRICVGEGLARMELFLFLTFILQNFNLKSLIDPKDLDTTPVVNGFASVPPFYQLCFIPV
Chain of Cytochrome P450 3A7 (Homo sapiens) (P24462 whole entry, looked up): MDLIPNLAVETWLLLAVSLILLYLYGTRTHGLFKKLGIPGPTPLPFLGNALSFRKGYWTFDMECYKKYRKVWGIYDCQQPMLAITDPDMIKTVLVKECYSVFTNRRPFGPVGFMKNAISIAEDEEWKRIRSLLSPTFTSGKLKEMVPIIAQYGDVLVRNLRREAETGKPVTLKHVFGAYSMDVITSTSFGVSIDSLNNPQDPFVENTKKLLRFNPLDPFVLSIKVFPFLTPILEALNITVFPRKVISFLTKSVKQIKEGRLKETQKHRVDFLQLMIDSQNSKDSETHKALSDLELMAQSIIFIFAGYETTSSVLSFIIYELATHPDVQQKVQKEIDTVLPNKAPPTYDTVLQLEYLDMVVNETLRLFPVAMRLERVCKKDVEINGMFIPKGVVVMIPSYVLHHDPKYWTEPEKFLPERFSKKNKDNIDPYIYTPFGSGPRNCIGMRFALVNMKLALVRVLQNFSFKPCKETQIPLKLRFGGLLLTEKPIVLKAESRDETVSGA

Oc1ccc(Cl)cc1Cl
active: [1] 12.2 µM
not listed: [13]
inactive: all other assays above

CN(C)CCO
inactive: all assays above

Cc1cc(-c2ccc(N)c(C)c2)ccc1N
active: [2] 37 µM | [4] 9.15 µM | CYP2E1 (gene 1571) 16.3 µM | [11] 24.9 µM
inactive: all other assays above

O=S(=O)(O)C(F)(F)C(F)(F)C(F)(F)C(F)(F)C(F)(F)C(F)(F)F
active: [4] 24.6 µM | [5] 32 µM | CYP2C8 (gene 1558) 50 µM | CYP2C9 (gene 1559) 6.28 µM | CYP4A11 (gene 1579) 22.8 µM | [13] 34.9 µM | [10] 20.9 µM | [11] 9.02 µM | [12] 25.1 µM
inactive: all other assays above

Nn1cnnc1
not listed: [13]
inactive: all other assays above

Nc1ccc(-c2ccc(N)cc2)cc1
active: [4] 50 µM | CYP2E1 (gene 1571) 12.3 µM | CYP4A11 (gene 1579) 33.1 µM | [12] 8.3 µM
not listed: [10] | [13]
inactive: all other assays above

O=C(O)C(F)(F)C(F)(F)C(F)(F)C(F)(F)C(F)(F)C(F)(F)C(F)(F)C(F)(F)F
inactive: [1] | Caspase-3 (Homo sapiens) | [3] | [7] | CYP3A5 (gene 1577)
active: [2] 83.6 µM | [4] 82.4 µM | [5] 87.1 µM | CYP2C8 (gene 1558) 80 µM | CYP2C9 (gene 1559) 80.5 µM | CYP2E1 (gene 1571) 93.9 µM | CYP4A11 (gene 1579) 89.5 µM | [6] 77.9 µM | [8] 83.4 µM | [9] 77 µM | [10] 89 µM | [11] 81.1 µM | [12] 90 µM

From PubChem BioAssay (EPA / NIEHS)
